Assay outcomes as filed in PubChem.
Only some compounds are listed: those with a hit (about 0.31% of all), similar ones and a draw of the others.
TRPML1 inh = blocks the human TRPML1 channel; Q9GZU1; TRPML1-inducible cells, Ca2+ dye fluorescence, FDSS; hits give low values; inhibition of EC80 agonist-evoked calcium signal; activity change, negative = inhibition, % (no concentration beside the values); 390,000 compounds, 0.02% hits; AID 624415; in the data active = activity change below about -50%; inconclusive = between about -30% and that limit;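 also: stimulus is agonist 54-4 at its EC80 concentration; % is scaled to controls: 0 for no effect and ±100 for the full control effect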
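TRPML1-DL cells, Tet-induced overnight (~16 h, 37 °C) at 1,500 cells/well, were loaded with Ca8 no-wash dye plus quencher for 45-90 min at room temperature. Compounds were pinned during FDSS kinetic reading; agonist 54-4 at EC80 (4 uM final) then added.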
TRPML1 agonist = agonists of human TRPML1 channel. TRPML1-expressing cells, Ca2+ dye fluorescence, FDSS. activation, % (concentration not given with the values). 410,000 compounds, 0.12% hits; in the data active = activation above about 50%; inconclusive = mostly about 30% to 49%; also: 0% is about no effect
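Kinetic FDSS Ca2+ read in Tet-induced TRPML1-DL cells (ABD Ca8 dye plus quencher, 45-90 min RT loading): baseline, then compound, then 110 s agonist window; EC80 agonist 54-4 at 4uM final added afterwards for a 110 s antagonist window.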
TRPV1 potentiator = human TRPV1 potentiation | potentiation, % at 8.33 µM | AID 540277 | TRPV1-expressing cells, Fluo-8 calcium influx, capsaicin EC20 potentiation | 320,000 compounds, 0.02% hits | Q8NER1; in the data active = potentiation above about 80%; inconclusive = between about 30% and that limit; also: 0% is about no effect
Target sequence (Q8NER1 whole entry, looked up): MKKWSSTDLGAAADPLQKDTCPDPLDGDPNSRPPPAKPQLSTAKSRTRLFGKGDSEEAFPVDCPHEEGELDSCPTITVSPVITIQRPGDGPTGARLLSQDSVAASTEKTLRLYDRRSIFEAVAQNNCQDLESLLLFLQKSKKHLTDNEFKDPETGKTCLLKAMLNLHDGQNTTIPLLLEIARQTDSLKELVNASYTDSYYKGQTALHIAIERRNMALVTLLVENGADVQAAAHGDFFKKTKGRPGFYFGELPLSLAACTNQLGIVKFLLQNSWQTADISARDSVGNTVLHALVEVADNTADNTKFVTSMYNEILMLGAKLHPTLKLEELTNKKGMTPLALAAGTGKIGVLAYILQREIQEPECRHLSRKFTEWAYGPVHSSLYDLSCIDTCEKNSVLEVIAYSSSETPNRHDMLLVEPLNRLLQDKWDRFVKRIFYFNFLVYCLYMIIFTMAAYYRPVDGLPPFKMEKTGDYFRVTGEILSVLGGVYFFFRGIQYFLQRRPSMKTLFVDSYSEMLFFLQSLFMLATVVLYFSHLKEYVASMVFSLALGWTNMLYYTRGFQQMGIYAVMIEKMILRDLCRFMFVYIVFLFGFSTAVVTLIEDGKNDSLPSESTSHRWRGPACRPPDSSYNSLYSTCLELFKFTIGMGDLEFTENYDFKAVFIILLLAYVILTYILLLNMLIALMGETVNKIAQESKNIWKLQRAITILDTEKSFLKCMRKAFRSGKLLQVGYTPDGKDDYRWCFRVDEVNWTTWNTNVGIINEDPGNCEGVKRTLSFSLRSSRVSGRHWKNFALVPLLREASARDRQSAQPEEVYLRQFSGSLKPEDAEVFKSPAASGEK
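TRPV1-expressing cells were cultured overnight at 35.5C and loaded with Fluo-8 calcium dye for 40 to 90 min at room temperature. After a 10 s baseline, compound was added and calcium influx was read kinetically for 3 min (ex 480/em 520 nm).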
TRPV1 ag = activates the human vanilloid receptor TRPV1; Q8NER1; TRPV1-expressing cells, Fluo-8 calcium influx, agonist mode; activation, % at 8.33 µM; 320,000 compounds, 0.19% hits; in the data active = activation above about 80%; inconclusive = between about 30% and that limit; also: 0% is about no effect
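TRPV1-expressing cells were cultured overnight at 35.5C and loaded with Fluo-8 calcium dye for 40 to 90 min at room temperature. After a 10 s baseline, compound was added and calcium influx was read kinetically for 3 min (ex 480/em 520 nm).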
* hit, by the source's call.

`CCN(CC)CCN(CC)c1ccc(/C=C/c2ccnc3ccccc23)cc1` gave TRPML1 agonist 4.
`CC(C)(C)n1ncc2c(=O)n(Cc3ccc(SC(F)(F)F)cc3)cnc21` gave TRPML1 inh 31 and TRPML1 agonist 2.
Screening CC(C)/C=C1\CC/C(=C\c2ccc(N(C)C)cc2)C1=O returned TRPML1 inh -24, TRPML1 agonist 64*, TRPV1 potentiator 3 and TRPV1 ag inconclusive.
For O=c1[nH]c2ccccc2nc1/C=C(\O)c1cccs1 the results were TRPML1 inh -17, TRPML1 agonist 79*, TRPV1 potentiator -17 and TRPV1 ag inconclusive.
Screening NC(=O)c1cc2ccccc2oc1=NCc1ccccc1 returned TRPML1 inh -2, TRPML1 agonist 0, TRPV1 potentiator -25 and TRPV1 ag 28.
`COc1ccc(NC(=O)C2(c3ccc(NC(=O)c4ccc(C)cc4)cc3)CCCC2)cc1` gave TRPML1 inh 0, TRPML1 agonist 3, TRPV1 potentiator -6 and TRPV1 ag 1.
`Cc1c(OCC(=O)N2CCC(C(N)=O)CC2)ccc2c1oc(=O)c1ccccc12` gave TRPV1 potentiator 7 and TRPV1 ag 91*.
Screening N#C/C(=C\c1ccc(N2CCOCC2)o1)C(=O)Nc1ccc(O)cc1 returned TRPML1 inh 12, TRPML1 agonist 17, TRPV1 potentiator 7 and TRPV1 ag 0.
Screening O=C(Nc1cccc(S(=O)(=O)N2CCCCC2)c1)c1ccc2ncsc2c1 returned TRPML1 inh 37, TRPML1 agonist 1, TRPV1 potentiator -16 and TRPV1 ag 85*.
Screening COc1cc(CNC(=O)CCCC/C=C/C(C)C)ccc1O returned TRPML1 inh -21, TRPML1 agonist 1, TRPV1 potentiator -2 and TRPV1 ag 103*.
`CCOc1ccc(CCNC(=O)Cn2ccc3cc(S(=O)(=O)N4CCCCC4)ccc32)cc1` gave TRPML1 inh -16 and TRPML1 agonist 2.
For FC(F)Sc1ccc(Nc2ncnc3nc[nH]c23)cc1 the results were TRPML1 inh 9, TRPML1 agonist 2, TRPV1 potentiator 17 and TRPV1 ag 83*.
For Clc1ccc(CN(CC2CCCO2)C(c2cccs2)c2nnnn2C2CCCC2)cc1 (configuration not stated) the results were TRPML1 inh -3, TRPML1 agonist 54*, TRPV1 potentiator -10 and TRPV1 ag -2.
`O=C(Nc1ccc(F)cc1)c1ccc2ncsc2c1` gave TRPML1 inh 6, TRPML1 agonist 0, TRPV1 potentiator -19 and TRPV1 ag 93*.
CCNc1ccc2noc3c2c1C(=O)c1ccccc1-3 was read as TRPML1 inh 4, TRPML1 agonist 63*, TRPV1 potentiator -2 and TRPV1 ag inconclusive.
CC(=O)N1CCN(C(=O)c2ccc(-c3cccc(C(F)(F)F)c3)o2)CC1 was read as TRPML1 inh 4, TRPML1 agonist 1, TRPV1 potentiator -21 and TRPV1 ag 29.
O=C1CC(c2ccccc2)CC(O)=C1C=NCCc1ccccc1 (configuration not stated) was read as TRPML1 inh 7, TRPML1 agonist -1, TRPV1 potentiator 84* and TRPV1 ag 9.
CCOC(=O)c1ccc(NC(=O)CC2C(=O)N(c3cccc(OC)c3)C(=O)N2Cc2cccnc2)cc1 (configuration not stated) was read as TRPML1 inh -5 and TRPML1 agonist -1.
CC1CC(C)CN(S(=O)(=O)c2ccc(C(C)(C)C)cc2)C1 (configuration not stated) was read as TRPML1 inh -13, TRPML1 agonist 56*, TRPV1 potentiator 2 and TRPV1 ag 23.
For COC(=O)c1c(-c2cccs2)csc1NC(=O)COc1ccc(C(C)C)cc1 the results were TRPML1 inh 26 and TRPML1 agonist 3.
For COC(=O)c1cc(NC(=O)Nc2ccccc2)ccc1Cl the results were TRPML1 inh 14, TRPML1 agonist 1, TRPV1 potentiator -21 and TRPV1 ag 83*.
Screening O=S(=O)(Nc1ccc(-c2ccc(N3CCCCC3)nn2)cc1)c1ccc(OC(F)(F)F)cc1 returned TRPML1 inh 8 and TRPML1 agonist 28.
CCc1c(-c2ccccc2)nc2ccccc2c1C(=O)NCc1ccc(C)cc1 was read as TRPML1 inh 16 and TRPML1 agonist 2.
Cc1cc(C(C)(C)C)oc1C(=O)N(CC(=O)NC1CCCC1)c1cccc(C(F)(F)F)c1 was read as TRPML1 inh -6, TRPML1 agonist 52*, TRPV1 potentiator -18 and TRPV1 ag inconclusive.
